This is a sample that favours compounds with a hit; in the whole collection about 4.2% have one here.
ALOX12 inh: Primary qHTS assay for inhibitors of human arachidonate 12S-lipoxygenase (ALOX12): Round 2. Polyunsaturated fatty acid lipoxygenase ALOX12 (Homo sapiens), P18054. Potency, µM (doses to about 108 µM), actives largely listed as inhibitors. AID 1671190, 2021. purified 12hLO, xylenol orange hydroperoxide absorbance. 1.1% of 580,000 active
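Purified human 12hLO at 150 nM in 25 mM Hepes, 0.01% Triton X-100, pH 7.0, preincubated 15 min at room temperature with compound. Reaction started with 40 uM arachidonic acid, 30 min at room temperature. Hydroperoxide measured by Fe-xylenol orange, 573/405 nm absorbance ratio.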
VDR inhibitor: Inhibitors of the vitamin D receptor (VDR): qHTS. Potency, µM, usual class: inhibitors. VDR-SRC2-3 peptide fluorescence polarization, 2 h. Vitamin D3 receptor (Homo sapiens), P11473. 0.93% of 400,000 active
Target sequence (P11473 whole entry, looked up): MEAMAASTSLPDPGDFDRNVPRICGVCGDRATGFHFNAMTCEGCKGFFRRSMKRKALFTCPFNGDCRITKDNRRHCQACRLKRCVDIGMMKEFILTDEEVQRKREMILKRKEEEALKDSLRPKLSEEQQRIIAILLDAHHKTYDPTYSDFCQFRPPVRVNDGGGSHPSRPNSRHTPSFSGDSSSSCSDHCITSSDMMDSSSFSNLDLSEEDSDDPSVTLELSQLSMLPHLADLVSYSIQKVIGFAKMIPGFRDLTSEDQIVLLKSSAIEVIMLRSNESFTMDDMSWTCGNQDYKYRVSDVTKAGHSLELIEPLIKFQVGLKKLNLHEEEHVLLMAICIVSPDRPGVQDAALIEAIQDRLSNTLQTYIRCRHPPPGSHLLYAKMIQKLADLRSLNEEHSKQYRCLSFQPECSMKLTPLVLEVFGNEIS
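After 23 nl compound addition and a short centrifugation, plates sat for 2 hours at ambient temperature; polarization of fluorescence then indicated loss of VDR binding to peptide SRC2-3.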
Sfp PPTase inh: qHTS Assay for Inhibitors of Bacillus subtilis Sfp phosphopantetheinyl transferase (PPTase). Potency, µM, hits mostly inhibitors. 4'-phosphopantetheinyl transferase ffp (Bacillus subtilis), Q9F4F7. Biochemical Sfp PPTase activity, qHTS. 3.5% of 310,000 active;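 note: the enzyme is Sfp with the accession as filed and its product quenches rhodamine fluorescence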
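Compounds were incubated with enzyme (final 15 nM) for 15 min at room temperature before substrate addition started the reaction. Fluorescence at 525 nm excitation, 598 nm emission was recorded immediately and after 30 minutes.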
PLK1 PBD inh: qHTS for Inhibitors of PLK1-PDB (polo-like kinase 1 - polo-box domain): Primary Screen; Potency, µM, usual class: inhibitors; 2.8% of 360,000 active; Plk1 PBD binding of FITC phosphopeptide, fluorescence polarization; note: series mostly up to about 57 µM; nearly all actives have a fitted effect of over 65% in size
Numbers stand for hits. Calls come from the whole dose curve; as a rule, active = well fitted curve in the direction sought with a large enough effect; inconclusive = small, poorly fitted or top-dose-only effect, or another doubt; inactive = no such curve, though single readings can be large; an effect the other way counts as inactive or inconclusive.

Screening S=C1NC2(CCCCC2)NN1c1ccccc1 returned ALOX12 inh inconclusive, VDR inhibitor inactive, Sfp PPTase inh inactive and PLK1 PBD inh inactive.
Screening CC(C)(C)c1ccc(C(=O)N2CCC(c3n[nH]c(=O)n3Cc3ccc(F)cc3)CC2)cc1 returned ALOX12 inh inactive.
Screening CC(=O)c1ccc(NC(=S)Nc2cccc3cnccc23)cc1 returned ALOX12 inh inconclusive, VDR inhibitor inconclusive, Sfp PPTase inh 2.5µM and PLK1 PBD inh 30µM.
CNCCCC1c2ccccc2C=Cc2ccccc21 was read as ALOX12 inh inactive, VDR inhibitor inactive, Sfp PPTase inh inactive and PLK1 PBD inh inactive.
For c1ccc2c(-c3csc(NC4CC4)n3)c[nH]c2c1 the results were ALOX12 inh inactive.
`Cc1ccc(CNC(=O)c2cc3c(s2)CS(=O)(=O)C3)cc1` gave ALOX12 inh inactive, VDR inhibitor inactive, Sfp PPTase inh inactive and PLK1 PBD inh inconclusive.
CC(C)(C)c1ccc(/C=N/NC(=S)NCc2ccccc2)cc1 was read as ALOX12 inh 44.7µM, VDR inhibitor inactive, Sfp PPTase inh inactive and PLK1 PBD inh inactive.
O=C(NC(=S)Nc1ncccn1)c1ccc(F)cc1 was read as ALOX12 inh inconclusive, VDR inhibitor inactive, Sfp PPTase inh 16µM and PLK1 PBD inh inactive.
`CC(=O)C(c1ccccc1)C(c1ccccc1)C(C)[N+](=O)[O-]` (stereo not given) gave ALOX12 inh inactive, VDR inhibitor inactive, Sfp PPTase inh inactive and PLK1 PBD inh inactive.
Screening COC(=O)C1=C(C)NC=C([N+](=O)[O-])C1c1ccc(OC)cc1 (stereo not given) returned ALOX12 inh inactive, VDR inhibitor inactive, Sfp PPTase inh 14.1µM and PLK1 PBD inh inactive.
Screening COc1ccc2oc(=O)c(C(=O)N3CCN(C(=O)c4ccco4)CC3)cc2c1 returned ALOX12 inh inactive, VDR inhibitor inactive, Sfp PPTase inh inactive and PLK1 PBD inh 30µM.
`CN(Cc1ccco1)c1cc(-c2ccoc2)ncn1` gave ALOX12 inh inconclusive, VDR inhibitor 28.2µM and Sfp PPTase inh 31.6µM.
For O=C(NS(=O)(=O)Nc1ccccc1)C1=C(N2CCCC2)COC1=O the results were ALOX12 inh 16µM, VDR inhibitor inactive and PLK1 PBD inh inactive.
For CN(/N=C/c1ccc(-c2ccc([N+](=O)[O-])cc2)o1)c1ccccc1 the results were ALOX12 inh inactive, VDR inhibitor inactive, Sfp PPTase inh inactive and PLK1 PBD inh inactive.
For CCOC(=O)C1=C(C)N(C)C(=O)NC1c1cc2c(cc1[N+](=O)[O-])OCO2 (stereo not given) the results were ALOX12 inh inconclusive, VDR inhibitor inactive, Sfp PPTase inh 50.1µM and PLK1 PBD inh inactive.
`COc1cc2c(cc1OC)CN(C(=O)CSc1ccccc1C)CC2` gave ALOX12 inh inactive, VDR inhibitor inactive and PLK1 PBD inh 27µM.
Screening COCC(=O)N1CCC2(CCCN(c3ccc(-c4ccccc4)cc3)C2)CC1 returned ALOX12 inh inconclusive, VDR inhibitor 50.1µM and Sfp PPTase inh inactive.
COc1cccc(CNC(=O)C2CN(Cc3ccccc3)C(=O)N2)c1 (stereo not given) was read as ALOX12 inh inactive.
`CC(=O)Nc1nc2n(n1)C(c1ccc(F)cc1)C=C(c1ccccc1)N2` (stereo not given) gave ALOX12 inh inactive, VDR inhibitor inactive, Sfp PPTase inh 35µM and PLK1 PBD inh inactive.
O=C(NCC1CCCN(C(=O)c2ccsc2)C1)c1ccc(-c2ccccc2)cc1 (stereo not given) was read as ALOX12 inh inactive.
Cn1c(O)c(N=NC(=O)C2COc3ccccc3O2)c2ccccc21 (stereo not given) was read as ALOX12 inh inactive, VDR inhibitor inactive, Sfp PPTase inh inactive and PLK1 PBD inh 26.7µM.
`O=C(O)c1ccc(-c2nc(-c3ccc(Cl)cc3Cl)cs2)cc1` gave ALOX12 inh inconclusive, VDR inhibitor inactive, Sfp PPTase inh inactive and PLK1 PBD inh inactive.
For Oc1ccccc1CN1CCCC(N2CCN(c3cccc(C(F)(F)F)c3)CC2)C1 (stereo not given) the results were ALOX12 inh inactive, VDR inhibitor inactive, Sfp PPTase inh inactive and PLK1 PBD inh inactive.
O=C(Cc1cccc(F)c1)N1CCOCC1 was read as ALOX12 inh inactive, VDR inhibitor inactive and PLK1 PBD inh 21µM.
`CN(Cc1ccsc1)C(=O)CSc1nnc(COc2ccc(Cl)cc2)n1C` gave ALOX12 inh inactive.
Screening Cc1ccc(NC(=O)c2cnc(N3CCN(c4ccccn4)CC3)c3ccccc23)c(Br)c1 returned ALOX12 inh inactive, VDR inhibitor inactive, Sfp PPTase inh inactive and PLK1 PBD inh 24µM.
Screening O=C1CCN(c2ccccc2C(=O)N[C@@H]2CCOC[C@H]2OCCO)C(=O)N1 returned ALOX12 inh inactive.
For COc1ccc(CC(=O)N2CC(c3nnc(-c4ccncc4)o3)C3(CCOCC3)C2)cc1 (stereo not given) the results were ALOX12 inh inactive.
Screening COc1ccccc1CNc1ncnc2ccc(-c3cccnc3)cc12 returned ALOX12 inh inconclusive, VDR inhibitor inactive and Sfp PPTase inh inactive.
Screening NC(=O)c1ccccc1NC(=O)c1ccccc1Cl returned ALOX12 inh inactive, VDR inhibitor inactive, Sfp PPTase inh inactive and PLK1 PBD inh inactive.
COc1ccc(CN2CCOc3ccc(CN4CCC(O)(c5cccnc5)CC4)cc3C2)c(C)c1C was read as ALOX12 inh inactive.
For Cc1ccc(F)cc1NC(=O)N1CCN(C2c3ccccc3-c3ccccc32)CC1 the results were ALOX12 inh inactive, VDR inhibitor inactive, Sfp PPTase inh inactive and PLK1 PBD inh inactive.
For Cc1nn(-c2ccccc2)c(OC(=O)c2ccc(F)cc2)c1S(=O)(=O)c1ccccc1 the results were ALOX12 inh inactive and VDR inhibitor inactive.
For CC(NC(=O)/C(C#N)=C1\N=C(NC(=O)c2cccs2)c2ccccc21)c1ccccc1 (stereo not given) the results were ALOX12 inh inactive, VDR inhibitor inactive, Sfp PPTase inh inactive and PLK1 PBD inh inactive.
COc1ccccc1-c1cc(-c2ccc(=O)[nH]c2)c2cncn2c1 was read as ALOX12 inh 22.4µM.
For COCCN(C(=O)COC(=O)c1cc2c(s1)CCC2)c1c(N)n(Cc2ccccc2)c(=O)[nH]c1=O the results were ALOX12 inh inconclusive, VDR inhibitor inactive and PLK1 PBD inh 9.5µM.
For CCn1nccc1C(=O)N1CCC2(CC1)C(OC)CN2c1ccc(C)cc1 (stereo not given) the results were ALOX12 inh inactive.
Cc1ccc([C@H]2C(C(=O)O)=CC[C@@H](c3ccc(Cl)cc3)N2S(=O)(=O)c2ccc(C)cc2)cc1 was read as ALOX12 inh inactive, VDR inhibitor inactive and PLK1 PBD inh inconclusive.
